Test results reported in PubChem BioAssay (NCI).
Compounds without any hit were thinned out: in the full panel of roughly 83,000, 20% have a hit.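 In brief: 96-well plates, 48 h treatment, single concentration, percent growth endpoint.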 Active and inactive are the calls of the source. The calls were made as follows: active = growth percent below 10; inactive = the rest.

Legend:
Experiment in all cases: NCI-60 one-dose screen, 48 h (100 = growth as untreated, 0 = no growth, -100 = all killed)
Conditions in all cases: 10 µM
HCT-15 colon = system: HCT-15 colon
HT29 colon = system: HT29 colon
SNB-75 CNS = system: SNB-75 CNS
SNB-19 CNS = system: SNB-19 CNS
U251 CNS = system: U251 CNS
PC-3 prostate = system: PC-3 prostate
SK-MEL-5 melanoma = system: SK-MEL-5 melanoma
UACC-62 melanoma = system: UACC-62 melanoma
LOX IMVI melanoma = system: LOX IMVI melanoma
SK-MEL-28 melanoma = system: SK-MEL-28 melanoma

Measured: growth

O=C(c1ccccc1)C(Sc1ccccc1)c1ccccc1 (stereo not given)
inactive: HCT-15 colon 60.7% | HT29 colon 45.6% | SNB-75 CNS 101% | SNB-19 CNS 110% | U251 CNS 79.4% | PC-3 prostate 73% | SK-MEL-5 melanoma 108% | UACC-62 melanoma 83.5% | LOX IMVI melanoma 74.5% | SK-MEL-28 melanoma 94.1%

CCOc1nc(-c2ccccc2)cc2c(O)c(C(=O)NCCCO)[nH]c(=O)c12
inactive: HCT-15 colon 102% | HT29 colon 104% | SNB-75 CNS 88.6% | SNB-19 CNS 96.9% | U251 CNS 100% | PC-3 prostate 46.3% | SK-MEL-5 melanoma 88.8% | UACC-62 melanoma 99.8% | LOX IMVI melanoma 108% | SK-MEL-28 melanoma 102%

CC1=CSC2=NC(c3ccc(Cl)c(Cl)c3)=CC(c3ccc(Cl)cc3)N12 (stereo not given)
active: SNB-75 CNS -21.8% | LOX IMVI melanoma -82.4%
inactive: HCT-15 colon 66.9% | HT29 colon 101% | SNB-19 CNS 38.5% | U251 CNS 34.8% | PC-3 prostate 45.4% | SK-MEL-5 melanoma 13.6% | UACC-62 melanoma 10.6% | SK-MEL-28 melanoma 37.4%

CCOC(=O)c1c(Cl)c2c(n1Cc1cccc(OC)c1)-c1oncc1CC2
inactive: HCT-15 colon 30.8% | SNB-19 CNS 34% | U251 CNS 26% | PC-3 prostate 31.7% | SK-MEL-5 melanoma 20.9% | UACC-62 melanoma 33.6% | LOX IMVI melanoma 38.3% | SK-MEL-28 melanoma 34%
active: HT29 colon 7.37% | SNB-75 CNS -11.7%

CCCCCCCCCCCCCCCCCBr
inactive: HCT-15 colon 102% | HT29 colon 97.5% | SNB-75 CNS 84.3% | SNB-19 CNS 95.9% | U251 CNS 103% | PC-3 prostate 92.6% | SK-MEL-5 melanoma 98.9% | UACC-62 melanoma 104% | LOX IMVI melanoma 101% | SK-MEL-28 melanoma 108%

CNC(=O)c1cc(Oc2ccc(NC(=O)Nc3ccc(Cl)c(OC4CCCCC4)c3)c(F)c2)ccn1
inactive: HCT-15 colon 37.7% | HT29 colon 48.1% | SNB-75 CNS 51.5% | SNB-19 CNS 41.2% | U251 CNS 38.8% | PC-3 prostate 16.6% | SK-MEL-5 melanoma 15.6% | UACC-62 melanoma 32.2% | LOX IMVI melanoma 42.3% | SK-MEL-28 melanoma 75.4%

Cn1c(N)c(N=Cc2ccccc2)c(=O)n(C)c1=O
inactive: HCT-15 colon 103% | HT29 colon 101% | SNB-75 CNS 91.4% | SNB-19 CNS 105% | U251 CNS 110% | PC-3 prostate 105% | SK-MEL-5 melanoma 108% | UACC-62 melanoma 115% | LOX IMVI melanoma 104% | SK-MEL-28 melanoma 110%

COc1ccc(-c2n/c(=C\c3c(O)[nH]c4ccccc34)cc3c2=Nc2ccccc2-3)cc1
inactive: SNB-75 CNS 66.1% | SNB-19 CNS 63.1% | PC-3 prostate 43.3% | SK-MEL-5 melanoma 70% | UACC-62 melanoma 87.3%
active: HCT-15 colon 1.23% | HT29 colon -37.1% | U251 CNS -61.4% | LOX IMVI melanoma 2.48% | SK-MEL-28 melanoma -25.6%

CN(C1c2ccccc2Oc2ccccc21)S(=O)(=O)c1cc(Cl)ccc1Cl
inactive: HCT-15 colon 33.8% | HT29 colon 20.5% | SNB-75 CNS 56.2% | SNB-19 CNS 65.7% | U251 CNS 43.8% | PC-3 prostate 54.5% | SK-MEL-5 melanoma 39.3% | UACC-62 melanoma 32.6% | LOX IMVI melanoma 50.3% | SK-MEL-28 melanoma 67%

COc1cc(/C=C/C(=O)c2cc(-c3ccccc3)ccc2O)cc(OC)c1OC
inactive: HCT-15 colon 70% | HT29 colon 82.4% | SNB-75 CNS 93.1% | SNB-19 CNS 93.3% | U251 CNS 75.7% | PC-3 prostate 49.4% | SK-MEL-5 melanoma 51.8% | UACC-62 melanoma 58.8% | LOX IMVI melanoma 52.6% | SK-MEL-28 melanoma 98.1%

O=C(O)c1cc(C(F)(F)F)cc(C(F)(F)F)c1
inactive: HCT-15 colon 104% | HT29 colon 100% | SNB-75 CNS 97.6% | SNB-19 CNS 118% | U251 CNS 103% | PC-3 prostate 97.7% | SK-MEL-5 melanoma 109% | UACC-62 melanoma 108% | LOX IMVI melanoma 99.7% | SK-MEL-28 melanoma 103%

CCCCCCCCCCCC(=O)NCCCN(C)C
inactive: HCT-15 colon 93.8% | HT29 colon 65.5% | SNB-75 CNS 75.2% | SNB-19 CNS 102% | U251 CNS 75% | PC-3 prostate 75.5% | SK-MEL-5 melanoma 105% | UACC-62 melanoma 101% | LOX IMVI melanoma 69% | SK-MEL-28 melanoma 91.9%

COc1ccccc1NC1=C(N2CCCCC2)C(=O)c2ccccc2C1=O
inactive: HCT-15 colon 86.1% | HT29 colon 70.6% | SNB-75 CNS 71.1% | SNB-19 CNS 90.2% | U251 CNS 84.5% | PC-3 prostate 33.5% | SK-MEL-5 melanoma 69% | UACC-62 melanoma 81.4% | LOX IMVI melanoma 86.8% | SK-MEL-28 melanoma 96.1%

COc1ccc(N2CCN(c3nc(-c4ccccc4)c(C#N)c(=O)[nH]3)CC2)cc1
inactive: HCT-15 colon 99.4% | HT29 colon 108% | SNB-75 CNS 73.2% | SNB-19 CNS 103% | U251 CNS 95.6% | PC-3 prostate 87.2% | SK-MEL-5 melanoma 96.4% | UACC-62 melanoma 94.8% | LOX IMVI melanoma 99.4% | SK-MEL-28 melanoma 110%

COc1cc(C2C(C#N)=C(c3c[nH]c4ccccc34)Nc3nc(N)[nH]c(=O)c32)cc(OC)c1OC (stereo not given)
inactive: HCT-15 colon 105% | HT29 colon 107% | SNB-75 CNS 80% | SNB-19 CNS 66.5% | U251 CNS 73.6% | PC-3 prostate 62.8% | SK-MEL-5 melanoma 67.4% | UACC-62 melanoma 84.2% | LOX IMVI melanoma 52% | SK-MEL-28 melanoma 56.2%

Cc1cc(Cl)ccc1Nc1nc(C(F)(F)F)ccc1C(=O)N/N=C/c1ccccc1Cl
active: PC-3 prostate 8.2% | SK-MEL-5 melanoma -54.4% | UACC-62 melanoma -4.83%
inactive: HCT-15 colon 22.9% | HT29 colon 14.7% | SNB-75 CNS 37.9% | SNB-19 CNS 29.5% | U251 CNS 22.5% | LOX IMVI melanoma 20.1% | SK-MEL-28 melanoma 37.2%

CC(=O)Nc1ccc(Sc2ccc(NC(C)=O)cc2)cc1
inactive: HCT-15 colon 98.9% | HT29 colon 91.2% | SNB-75 CNS 84.1% | SNB-19 CNS 106% | U251 CNS 95.9% | PC-3 prostate 65.5% | SK-MEL-5 melanoma 105% | UACC-62 melanoma 96.5% | LOX IMVI melanoma 96.3% | SK-MEL-28 melanoma 102%

COc1ccccc1CNCCCN1C(=O)c2ccc3c4c(ccc(c24)C1=O)C(=O)N(CCCNCCNCCCN)C3=O
active: HT29 colon 6.6% | U251 CNS -1.05% | SK-MEL-5 melanoma -31.7% | LOX IMVI melanoma 6.84%
inactive: HCT-15 colon 90% | SNB-75 CNS 28.4% | SNB-19 CNS 10.3% | PC-3 prostate 42.1% | UACC-62 melanoma 23.5% | SK-MEL-28 melanoma 25.4%

COc1cccc2c1C(=O)c1c(O)c3c(c(O)c1C2=O)C[C@@](O)(C(=O)COC(=O)c1cccnc1)C[C@@H]3OC1CC(N)C(O)C(C)O1 (stereo not given in full)
inactive: HCT-15 colon 32.9%
active: HT29 colon -29.5% | SNB-75 CNS -75% | SNB-19 CNS 5.16% | U251 CNS -14.4% | PC-3 prostate -41.8% | SK-MEL-5 melanoma -49.1% | UACC-62 melanoma -88.4% | LOX IMVI melanoma 0.723% | SK-MEL-28 melanoma -13.8%
